Experimental data reported in ChEMBL document CHEMBL1201862, “PubChem BioAssay data set” (2004).
Hit rate of the full screen: of about 57,000 […], about 2,900 (5.1%) were called active. Cut-off read from the data, not from the text of the source: active = GI50 up to about 1.1 µM and inactive = higher. Only a sample is shown. Potency and affinity values are given separately.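 1) Cells in 96-well plates. 2) Compound, 48 h, 5 concentrations. 3) Linear interpolation between surrounding doses. 4) Unreached endpoint = highest concentration. At the GI50, growth is halved.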

These substances were tested on SNB-19 (assay: NCI tumour cell line growth inhibition, 48 h).

First: [Bis(aminomethyl)ethylmethylsilane]tetrachloroplatinum(IV), CHEMBL2146192
Second: [Bis(aminomethyl)tetramethylenesilane]tetrachloropaltinum(IV), CHEMBL2146189
The GI50 of the first is 2.4-fold lower: 5.37 µM for the first, 12.9 µM for the second.

Going from “[Bis(aminomethyl)diethylsilane]tetrachloroplatinum(IV), CHEMBL2146203” to “[Bis(aminomethyl)tetramethylenesilane]dichloropaltinum(II), CHEMBL2146205”, the GI50 rises from 4.05 µM to 47.5 µM (12-fold).

Compared with “mu-(1,7-nanodiamine-N,N')bis-(cis-aminedichloroplatimum (II)), CHEMBL2146215”, “[Bis(aminomethyl)pentamethylenesilane]dichloropaltinum(II), CHEMBL2146202” is 14-fold lower in GI50: 39.1 µM for the first, 2.79 µM for the second.

Compared with “[Bis(aminomethyl)dimethylsilane]tetrachloroplatinum(IV), CHEMBL2146190”, CISPLATIN, CHEMBL11359 is 2.7-fold lower in GI50: 8.77 µM for the first, 3.19 µM for the second.

First: [Bis(aminomethyl)pentamethylenesilane]tetrachloropaltinum(IV), CHEMBL2146204
Second: cis-Bis[[(trimethylsilyl)methyl]amino]tetrachloroplatinum(IV), CHEMBL2146191
The GI50 of the first is 1.5-fold lower: 8.02 µM for the first, 12.4 µM for the second.

For “[Bis(aminomethyl)dimethylsilane]dichloroplatinum (II), CHEMBL2146201”, the GI50 was 24.4 µM.
